Assay results from PMC5540273 (PLoS ONE, 2017).

System: PRKCQ
Conditions: concentration: 1 μM,replicates: in singlicate; n = 1
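Further: KINOMEscan kinase panel screen.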

| SMILES | %Inh |
| --- | --- |
| Cl.Cl.NC[C@H](Cc1ccc(C(F)(F)F)cc1)NC(=O)c1cc(Br)c(-c2ccnc3[nH]ccc23)s1 [GSK1487252] | 88% |
| C[C@@H]1CCN(C(=O)CC#N)C[C@@H]1N(C)c1ncnc2[nH]ccc12 | 0% |
| CN(C)CC(O)COc1ccc(Nc2nccc(-c3cnn4nc(N5CCOCC5)ccc34)n2)cc1 (centres unmarked) [GW767488] | 21% |
| Cc1occc1-c1nc(N)c(OC[C@@H](N)Cc2c[nH]c3ccccc23)cc1-c1cc2c(C)n[nH]c2cn1 [GSK1660450] | 100% |
| Cc1ccc2c(-c3ccncc3)c(-c3ccc(F)cc3)nn2c1.Cl [GW461484] | 21% |
| C[C@H]1Oc2cc(cnc2N)-c2c(nn(C)c2C#N)CN(C)C(=O)c2ccc(F)cc21 | 12% |
| NC(=O)c1cc(-c2ccccc2)cc2c(C3CCNCC3)c[nH]c12 [GSK301362] | 64% |
| CCn1c(-c2nonc2N)nc2c(C#CC(C)(C)O)nc(OCCN)cc21.Cl.Cl [GSK902056] | 89% |
| Cc1n[nH]c2ccc(-c3cc(OC[C@@H](N)Cc4ccccc4)cnc3-c3ccoc3)cc12.O=C(O)C(F)(F)F.O=C(O)C(F)(F)F [GSK507358] | 95.4% |
| Cl.Cl.NC[C@H](CC1CCCCC1)NC(=O)c1cc(Br)c(-c2ccnc3[nH]ccc23)s1 [GSK1581427] | 90.2% |
| COc1ccc(C[C@@H](CN)NC(=O)c2cc(Br)c(-c3ccnc4[nH]ccc34)s2)cc1.Cl.Cl [GSK1389063] | 92.4% |
| Cl.Oc1cc(-c2nc(-c3ccccc3)[nH]c2-c2ccncc2)ccc1Cl [SB-386023] | 8% |
| Nc1nc(Nc2ccccc2)cc(-c2ccc3c(N)n[nH]c3c2)n1 [GSK2225749] | 0% |
| O=C(NCCCN1CCOC1=O)c1cnc(NCc2cc(Cl)ccc2Cl)nc1NC1CCCC1 | 0% |

System: PRKD1
Conditions: concentration: 1 μM,replicates: in singlicate; n = 1

| SMILES | %Inh |
| --- | --- |
| CNC(=O)c1ccccc1Sc1ccc2c(/C=C/c3ccccn3)n[nH]c2c1 | 0% |
| O=C(NCCNc1ccnc(NCc2ccc(F)cc2)n1)c1cc2ccccc2s1 [GSK1379944] | 0% |
| CN(C)CCOc1ccc(-c2cc(-c3c[nH]nc3-c3ccccn3)ccn2)cc1 [GW835314] | 89% |
| Cc1cc(C(=O)Nc2ccc(Oc3ccc4nc(NC(=O)C5CC5)cn4n3)cc2)nn1-c1ccccc1 | 0% |
| Cc1ccc(-n2nc(C(C)(C)C)cc2NC(=O)Nc2ccc(OCCN3CCOCC3)c3ccccc23)cc1 [GW839464] | 0% |
| CCN(CC)CCCCNc1ncc2cc(-c3c(Cl)cccc3Cl)c(NC(=O)NC(C)(C)C)nc2n1 | 28% |
| CCN(CC)CCOc1ccc(Nc2ncc3cc(-c4c(Cl)cccc4Cl)c(=O)n(C)c3n2)cc1 [SB-601273] | 93.3% |
| Cc1cc2cn[nH]c2cc1-c1cccc2c(N)c(C(N)=O)nnc12 | 86% |
| CC(C)Nc1cc(-c2ccc3c(N)n[nH]c3c2)nc(N)n1 [GSK2221681] | 0% |
| C[C@@H](Oc1cc(-c2cnn(C3CCNCC3)c2)cnc1N)c1c(Cl)ccc(F)c1Cl | 61% |
| Cl.Cl.Nc1nc(-c2ccc3c(N)n[nH]c3c2)cc(N2CCCC(NC(=O)c3ccccc3)C2)n1 (centres unmarked) [GSK2286775] | 0% |
| CC(C)N1C(=O)Cc2cc(Nc3ncc(C(F)(F)F)c(NCc4cccc(S(C)(=O)=O)c4)n3)ccc21 | 0% |
| Cl.Cl.NC[C@H](Cc1ccc(C(F)(F)F)cc1)NC(=O)c1cc(Br)c(-c2ccnc3[nH]ccc23)s1 [GSK1487252] | 83% |
| C[C@@H]1CCN(C(=O)CC#N)C[C@@H]1N(C)c1ncnc2[nH]ccc12 | 0% |
| CN(C)CC(O)COc1ccc(Nc2nccc(-c3cnn4nc(N5CCOCC5)ccc34)n2)cc1 (centres unmarked) [GW767488] | 93.7% |
| Cc1occc1-c1nc(N)c(OC[C@@H](N)Cc2c[nH]c3ccccc23)cc1-c1cc2c(C)n[nH]c2cn1 [GSK1660450] | 93.3% |
| Cc1ccc2c(-c3ccncc3)c(-c3ccc(F)cc3)nn2c1.Cl [GW461484] | 34% |
| C[C@H]1Oc2cc(cnc2N)-c2c(nn(C)c2C#N)CN(C)C(=O)c2ccc(F)cc21 | 0% |
| NC(=O)c1cc(-c2ccccc2)cc2c(C3CCNCC3)c[nH]c12 [GSK301362] | 37% |
| C=CC(=O)Nc1cc2c(Nc3ccc(F)c(Cl)c3)ncnc2cc1OCCCN1CCOCC1 [GW781483] | 0% |
| CCn1c(-c2nonc2N)nc2c(C#CC(C)(C)O)nc(OCCN)cc21.Cl.Cl [GSK902056] | 14% |
| Cc1n[nH]c2ccc(-c3cc(OC[C@@H](N)Cc4ccccc4)cnc3-c3ccoc3)cc12.O=C(O)C(F)(F)F.O=C(O)C(F)(F)F [GSK507358] | 91.4% |
| Cl.Cl.NC[C@H](CC1CCCCC1)NC(=O)c1cc(Br)c(-c2ccnc3[nH]ccc23)s1 [GSK1581427] | 64% |
| COc1ccc(C[C@@H](CN)NC(=O)c2cc(Br)c(-c3ccnc4[nH]ccc34)s2)cc1.Cl.Cl [GSK1389063] | 83% |
| Cl.Oc1cc(-c2nc(-c3ccccc3)[nH]c2-c2ccncc2)ccc1Cl [SB-386023] | 0% |
| Nc1nc(Nc2ccccc2)cc(-c2ccc3c(N)n[nH]c3c2)n1 [GSK2225749] | 0% |
| O=C(NCCCN1CCOC1=O)c1cnc(NCc2cc(Cl)ccc2Cl)nc1NC1CCCC1 | 23% |
